Bioassay records (PubChem)
TSHR agonist = agonists of human thyroid stimulating hormone receptor; 73,000 compounds, 0.48% hits; Potency, µM (series often up to 57.1 µM), for inactives: top-dose activation, actives largely listed as activators; HEK293-CNG-TSHR cells (CNG channel as cAMP sensor), membrane potential dye, cAMP; P16473; active = well fitted activation curve with a large enough effect in the main read-out, with a control signal flat, not every such curve was filed as active; inconclusive = small, poorly fitted or top-dose-only effect, or a change in a side signal; inactive = no such curve, though single readings can be large or run the other way; % of control where 0% means no effect;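 note: the control signal comes from parental cells without the receptor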
Target sequence (P16473 whole entry, looked up): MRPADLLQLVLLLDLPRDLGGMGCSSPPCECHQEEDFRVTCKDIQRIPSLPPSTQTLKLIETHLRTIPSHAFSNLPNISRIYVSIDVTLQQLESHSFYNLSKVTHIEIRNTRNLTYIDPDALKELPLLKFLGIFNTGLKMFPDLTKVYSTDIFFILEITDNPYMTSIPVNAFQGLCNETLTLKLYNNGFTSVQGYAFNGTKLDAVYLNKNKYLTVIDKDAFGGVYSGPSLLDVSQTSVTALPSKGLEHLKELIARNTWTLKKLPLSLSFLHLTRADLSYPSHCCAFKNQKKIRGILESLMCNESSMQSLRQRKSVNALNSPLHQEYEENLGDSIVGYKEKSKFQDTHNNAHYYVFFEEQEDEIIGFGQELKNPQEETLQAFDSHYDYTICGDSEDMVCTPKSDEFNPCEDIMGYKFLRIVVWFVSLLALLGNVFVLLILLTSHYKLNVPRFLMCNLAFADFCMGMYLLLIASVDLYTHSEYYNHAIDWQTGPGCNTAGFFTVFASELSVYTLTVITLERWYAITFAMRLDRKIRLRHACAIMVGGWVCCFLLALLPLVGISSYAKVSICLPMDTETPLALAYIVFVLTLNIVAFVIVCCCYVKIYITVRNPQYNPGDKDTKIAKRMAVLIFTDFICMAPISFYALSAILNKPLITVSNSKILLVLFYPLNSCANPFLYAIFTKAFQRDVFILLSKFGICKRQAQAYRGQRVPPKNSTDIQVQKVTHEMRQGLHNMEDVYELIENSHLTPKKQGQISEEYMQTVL
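HEK 293 cells stably expressing TSHR and a modified CNG channel, with CNG-only parental cells as counterscreen, were preloaded 60 min at room temperature with membrane potential dye containing 100 uM RO 20-1724. Compound exposure was 30 min, and depolarization was read as fluorescence at 590 nm.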
CRE-bla Fsk = alters forskolin-stimulated CRE reporter signaling in CHO cells. CHO CRE-bla reporter (cAMP response element driving beta-lactamase), forskolin EC10, beta-lactamase ratio. Potency, µM (highest dose often 38.2 µM), without a hit: at the highest dose activity change, negative = inhibition, actives largely listed as activators. 71,000 compounds, 2.5% hits. AID 662; active = well fitted activation curve with a large enough effect in the signal ratio, with a control signal flat, not every such curve was filed as active; inconclusive = small, poorly fitted or top-dose-only effect, or effect the other way, or a change in a side signal; the % refers to the signal ratio; note: % of control where 0% means no effect
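Cells were plated overnight at 37 °C, exposed to compound titrations plus EC10 NKH 477 for 3 h, then given CCF4 dye for 2 h at room temperature. Blue/green (460/530 nm) ratio was converted to %Activity and AC50 values calculated.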
IkB sig inh = inhibitors of IkB signaling in ABC-DLBCL cells | ABC-DLBCL IkBa-CBG/CBR dual luciferase ratio, 4 h; response scale: scaled: untreated 0%, proteasome inhibitor 100% | Potency, µM (top dose mostly 57.1 µM), for inactives: at the highest dose IkBa stabilization activation | 110,000 compounds, 0.04% hits; active = well fitted curve in the direction sought with a large enough effect in the signal ratio, not every such curve was filed as active; inconclusive = small, poorly fitted or top-dose-only effect, or a change in a side signal; the % refers to the signal ratio;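 note: the direction sought is a rising ratio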
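Curves were fitted separately to fusion (green), unfused (red) and ratio luminescence, then classed by r2, magnitude and activity. Cells: OCI-Ly3, 4 h compound plus doxycycline at 37C; 10 uM MG-132 defined full response.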
HEK293 cAMP cs = parental HEK293 cAMP activation (counter-screen); parental HEK293 CNG cAMP sensor, membrane potential fluorescence; Potency, µM (doses to about 57.1 µM), without a hit: top-dose activation, usual class: activators; 73,000 compounds, 2.5% hits; note: % of control where 0% means no effect; nearly all actives have a fitted effect of over 55% in size
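Parental HEK 293 cells stably expressing a cAMP-gated CNG channel were loaded with membrane potential dye containing 100 uM RO 20-1724 for 60 min. Compound added for 30 min; depolarization read as fluorescence intensity at 590 nm.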
ERK AVP inh = blocks ERK signaling stimulated by vasopressin; HEK293-V1b, vasopressin-stimulated pERK AlphaScreen; 72,000 compounds, 0.99% hits; AID 995; Potency, µM (highest dose often 57.5 µM), for the others: at the highest dose activity, negative = inhibition, hits mostly inhibitors; note: % is set by controls: 0 for no effect and ±100 for the full control effect; nearly all actives have a fitted effect of over 55% in size
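HEK293 cells stably expressing V1b receptor, preincubated 30 min at 37 °C with compound, then stimulated 5 min with 25 nM vasopressin. Phospho-ERK by AlphaScreen SureFire after 5 h RT; normalized to DMSO and vasopressin; AC50 by Hill fit.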
* = called active by the depositor; ? = inconclusive; · = no result shown; ! = not active in a repeat; [ ] = dose if it differs, or a comment. Rows were chosen to be rich in hits. Some 3.6% of all compounds tested hit in one or more screens of this group. Unless noted, calls come from the whole dose curve; as a rule, active = well fitted curve in the direction sought with a large enough effect; inconclusive = small, poorly fitted or top-dose-only effect, or another doubt; inactive = no such curve, though single readings can be large; an effect the other way counts as inactive or inconclusive. Potency is the fitted concentration of half-maximal effect.

SMILES	TSHR agonist	CRE-bla Fsk	IkB sig inh	HEK293 cAMP cs	ERK AVP inh
Cc1nc2cnc(OCc3ccccc3)nc2n(CCc2ccccc2)c1=O	?	?	1%[11.4 µM]	10µM*	6%
c1coc(CNc2ncnc3sc4c(c23)CCCCC4)c1	?	?	4%	25µM*	-14%
CN1CCN(c2nc(-c3cccnc3)nc3ccccc23)CC1	21%	10µM*!	3%	14%	-24%
CCOC(=O)c1oc2cccc(O)c2c1CN1CCOCC1	0%	13µM*	-3%	20%	-11%
Oc1ccc(Nc2nc3ccccc3n3cnnc23)cc1	·	·	0%	·	·
COC(=O)c1cccc(CSc2nnc(-c3ccco3)n2-c2ccccc2)c1	?	?	0%	20µM*	4%
CN(C)CCSc1nnc2sc3ccccc3n12	5%	5%	-1%	1%	16%
COC(=O)c1ccc2c(=O)n(CC3CCCO3)c(SCC(=O)Nc3ccccc3OC)nc2c1 (stereo unspecified)	?	13µM*	5%	?	-16%
COc1ccc(N2CCN(C(=O)c3cc4c(=O)oc5ccc(C)cc5c4s3)CC2)cc1	·	·	-2%	·	·
CCOC(=O)c1[nH]c(C)c(C(=O)NCc2ccc(OC)cc2)c1C	4%	19%	-3%	-1%	-11%
O=C(CSc1nc2ccccc2s1)N1CCN(C(=O)c2ccco2)CC1	4%	-8%	1%	1%	9%
COCCn1c(SCc2csc(-c3ccccc3)n2)nc2ccccc21	?	2.5µM*	?	32µM*	25µM*
CCc1nnc(NC(=O)CSc2nnc(-c3ccccc3OC)n2-c2ccccc2)s1	?	7%	0%	10µM*	-18%
COc1ccccc1CNc1ccnc(-c2ccc(C(=O)N(C)C)cc2)n1	·	?	3%[11.4 µM]	17%	-14%
Cc1ccc(C)c(NC(=O)Cn2c(=O)n(CC3CCCO3)c(=O)c3ccccc32)c1 (stereo unspecified)	·	·	0%	·	·
O=C(Nc1c2c(nn1-c1ccc(Cl)cc1)CS(=O)(=O)C2)c1ccc2c(c1)OCO2	?	-11%	2%	25µM*	-23%
CCOc1ccc(-c2n[nH]c(C)c2Oc2ccc(OC)cc2)c(O)c1	4%	6%	?	-1%	40µM*
CCN1CCN(c2nc(-c3cccnc3)nc3ccccc23)CC1	·	?	-2%	10%	16%
Fc1ccc(C(c2nnnn2Cc2ccco2)N2CCN(C3CCCCC3)CC2)cc1 (stereo unspecified)	?	-16%	1%	?	6%
Cc1cccc(C(=O)Nc2ccccc2C(=O)OCc2c(C)noc2C)c1	?	?	?	16µM*	23%
COC(=O)c1ccc(C2c3c(oc4ccc(C)cc4c3=O)C(=O)N2Cc2ccc3c(c2)OCO3)cc1 (stereo unspecified)	·	·	-1%	·	·
N#Cc1nc(COc2ccc(F)cc2)oc1N1CCN(Cc2ccccc2)CC1	?	24%	2%	6.3µM*	-10%
Cc1ccccc1-c1nc(Nc2ccncc2)c2ccccc2n1	5%	4µM*	-6%[11.4 µM]	9%	-6%
COc1ccccc1CNc1ccc(N2CCCCC2)cc1	?	-1%	?	?	16µM*
CCOC(=O)N1CCN(S(=O)(=O)c2ccc(OC)c3ccccc23)CC1	?	1%	?	?	?
SMILES	TSHR agonist	CRE-bla Fsk	IkB sig inh	HEK293 cAMP cs	ERK AVP inh
COc1ccc(OC(=O)CCCN2C(=O)c3ccccc3C2=O)cc1	5%	-6%	-9%	5%	-13%
O=C(CSc1nc2ccccc2nc1Cc1ccc(F)cc1)Nc1ccc2c(c1)OCO2	·	·	-3%	·	·
Cc1cc(C)cc(-n2c(SCC(=O)N3CCCCC3)nc3c([nH]c4ccccc43)c2=O)c1	·	·	1%	·	·
CCn1c(SCC(=O)Nc2ccccc2N2CCCCC2)nc2c1c(=O)n(C)c(=O)n2C	?	10µM*	?	16µM*	-18%
O=C(O)c1ccc(S(=O)(=O)c2ccc3c(c2)C(=O)N(CC2CCCO2)C3=O)cc1 (stereo unspecified)	?	-4%	1%	20µM*	-9%
CC(c1ccco1)N(C(=O)c1cccs1)c1ccccn1 (stereo unspecified)	3%	2%	1%	4%	-3%
Cc1sc(NC(=O)CSc2nc(N)n(CC(=O)c3ccccc3)n2)c(C#N)c1C	9%[11.4 µM]	5µM*	1%	1%	5%
CCN1C(=O)[C@@H]2[C@H]3C(=CC[C@H]2C1=O)C(=O)[C@H]1OC1[C@H]3O (stereo partly specified)	-8%[11.4 µM]	·	·	6%[11.4 µM]	29%[11.5 µM]
Cc1ccc(NC(=O)Cn2c(-c3nonc3N)nc3ccccc32)c(Br)c1	·	·	1%	·	·
COc1cc(Nc2cc(C)nc3nc(C)nn23)cc(OC)c1OC	3%	4µM*	1%	4%	-32%
O=c1[nH]c(=O)n(C2CCCCCC2)c(O)c1C=NCc1ccc(F)cc1	·	13µM*	?	4%	-21%
CCn1c(C(C)NC(=O)c2cccc(C)c2)nc2ccccc21 (stereo unspecified)	0%	5%	0%	7%	·
CCOC(=O)c1oc2ccccc2c1CSc1nnnn1-c1ccc(OC)cc1	?	?	0%	16µM*	-10%
c1ccc(CNc2nc(-c3ccc4c(c3)OCO4)nc3ccccc23)cc1	14%	7%	1%[11.4 µM]	8%	20µM*
COc1ccccc1N(C(=O)c1snc(C(N)=O)c1N)C(C(=O)NC1CCCC1)c1ccco1 (stereo unspecified)	?	?	?	1µM*	-4%
CCOc1ccc(S(=O)(=O)N(CC(N)=O)c2ccc(C)cc2)cc1	0%	8%	1%	9%	-4%
c1coc(-c2nnc(SCc3cn4ccccc4n3)o2)c1	1%	10µM*	0%	5%	6%
CC1CCC2C(C)(C)C3CC12CC[C@]3(C)O (stereo partly specified)	·	·	·	·	8%
Cc1cc(CNC(=O)[C@H]2C[C@@H]2[C@H](NP(=O)(c2ccccc2)c2ccccc2)c2ccccc2)nn1C	7%	-9%	·	14%	-21%
COc1ncc2nc(CCc3ccccc3)c(=O)n(-c3ccccc3)c2n1	?	?	-4%[11.4 µM]	?	-19%
COc1cc(OC)c(-c2nn3c(-c4ccncc4)nnc3s2)cc1OC	-1%	?	-4%	0%	?
COc1ccc(N2CCN(C(=O)c3cc4c(-c5cccc(OC)c5)nn(C)c4s3)CC2)cc1	7%	4µM*	2%	6%	?
CCOc1c(CC2C(=O)Nc3ccc(Br)cc32)cccc1OC (stereo unspecified)	·	·	9%	·	·
CC(C)N(Cc1nc(-c2ccc(Cl)cc2)no1)C(=O)CCC1CCCC1	?	-19%	-1%	20µM*	112%
COc1ccccc1-c1cc(=O)c2cc(O)ccc2o1	?	?	-3%[11.4 µM]	40µM*	-16%
O=C(CSc1nnc(-c2ccncc2)n1Cc1ccco1)OC1CCCCC1	?	-3%	1%	?	-12%
